Assay results from ChEMBL document CHEMBL2218924, “A broad activity screen in support of a chemogenomic map for kinase signalling research and drug discovery” (Biochem J, 2013).

How the values were obtained:
[1] = target: Mitogen-activated protein kinase 11 (Homo sapiens) (UniProt Q15759); details: at 1 µM
[2] = target: Mitogen-activated protein kinase 11 (Homo sapiens) (UniProt Q15759); details: at 10 µM
[3] = target: T1, Mitogen-activated protein kinase 13 (Homo sapiens) (UniProt O15264); details: at 1 µM
T1 sequence (whole entry): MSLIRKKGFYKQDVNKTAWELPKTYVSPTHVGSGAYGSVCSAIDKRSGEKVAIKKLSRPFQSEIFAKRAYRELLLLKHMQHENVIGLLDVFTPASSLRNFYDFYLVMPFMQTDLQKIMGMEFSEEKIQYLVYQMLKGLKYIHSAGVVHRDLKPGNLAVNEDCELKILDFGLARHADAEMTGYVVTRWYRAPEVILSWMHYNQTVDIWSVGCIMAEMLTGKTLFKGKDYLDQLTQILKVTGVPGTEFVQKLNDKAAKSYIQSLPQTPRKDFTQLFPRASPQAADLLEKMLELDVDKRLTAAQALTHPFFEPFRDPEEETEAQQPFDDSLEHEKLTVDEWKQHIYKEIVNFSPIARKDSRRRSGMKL

[4] = target: T1, Mitogen-activated protein kinase 13 (Homo sapiens); details: at 10 µM
[5] = target: T2, Serine/threonine-protein kinase Sgk1 (Homo sapiens) (UniProt O00141); details: at 1 µM
T2 sequence (whole entry): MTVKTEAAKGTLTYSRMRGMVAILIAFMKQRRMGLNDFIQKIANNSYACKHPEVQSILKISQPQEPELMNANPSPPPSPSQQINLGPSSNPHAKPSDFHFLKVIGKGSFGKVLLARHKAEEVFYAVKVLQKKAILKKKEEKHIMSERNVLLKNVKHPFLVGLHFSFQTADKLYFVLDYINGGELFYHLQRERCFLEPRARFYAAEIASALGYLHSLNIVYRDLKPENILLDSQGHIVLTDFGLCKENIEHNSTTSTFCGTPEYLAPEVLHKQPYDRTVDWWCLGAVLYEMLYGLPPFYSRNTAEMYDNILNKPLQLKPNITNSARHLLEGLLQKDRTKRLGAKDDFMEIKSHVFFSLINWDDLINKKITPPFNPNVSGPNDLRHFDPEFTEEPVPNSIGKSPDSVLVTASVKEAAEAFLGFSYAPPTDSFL

[6] = target: T2, Serine/threonine-protein kinase Sgk1 (Homo sapiens); details: at 10 µM
[7] = target: T3, Serine/threonine-protein kinase Sgk2 (Homo sapiens) (UniProt Q9HBY8); details: at 1 µM
T3 sequence (whole entry): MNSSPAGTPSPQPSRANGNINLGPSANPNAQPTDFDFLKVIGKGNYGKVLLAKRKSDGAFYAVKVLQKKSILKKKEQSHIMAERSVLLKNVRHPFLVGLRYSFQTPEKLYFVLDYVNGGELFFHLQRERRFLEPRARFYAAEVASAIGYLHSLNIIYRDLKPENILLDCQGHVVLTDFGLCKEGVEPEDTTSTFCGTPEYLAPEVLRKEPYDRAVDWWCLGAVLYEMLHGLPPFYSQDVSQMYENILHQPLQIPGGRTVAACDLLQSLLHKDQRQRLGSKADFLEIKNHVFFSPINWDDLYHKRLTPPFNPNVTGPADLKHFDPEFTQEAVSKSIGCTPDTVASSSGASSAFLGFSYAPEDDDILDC

[8] = target: T3, Serine/threonine-protein kinase Sgk2 (Homo sapiens); details: at 10 µM
[9] = target: T4, Serine/threonine-protein kinase Sgk3 (Homo sapiens) (UniProt Q96BR1); details: at 10 µM
T4 sequence (whole entry): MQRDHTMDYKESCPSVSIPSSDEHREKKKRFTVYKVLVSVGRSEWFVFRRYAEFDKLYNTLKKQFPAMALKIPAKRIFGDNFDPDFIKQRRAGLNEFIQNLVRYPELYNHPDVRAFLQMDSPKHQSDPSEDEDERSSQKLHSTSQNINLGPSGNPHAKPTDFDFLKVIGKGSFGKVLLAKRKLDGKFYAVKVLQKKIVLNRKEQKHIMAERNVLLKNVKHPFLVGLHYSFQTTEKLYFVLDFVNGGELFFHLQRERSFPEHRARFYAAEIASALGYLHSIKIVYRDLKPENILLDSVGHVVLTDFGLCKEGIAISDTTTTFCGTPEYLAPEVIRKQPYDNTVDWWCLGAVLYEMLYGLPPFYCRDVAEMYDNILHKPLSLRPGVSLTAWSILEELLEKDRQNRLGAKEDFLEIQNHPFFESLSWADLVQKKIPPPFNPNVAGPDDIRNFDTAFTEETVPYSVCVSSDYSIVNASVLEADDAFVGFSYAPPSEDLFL

[10] = target: Serine/threonine-protein kinase SIK1 (Homo sapiens) (UniProt P57059); details: at 1 µM
Chain of Serine/threonine-protein kinase SIK1 (Homo sapiens) (P57059 whole entry): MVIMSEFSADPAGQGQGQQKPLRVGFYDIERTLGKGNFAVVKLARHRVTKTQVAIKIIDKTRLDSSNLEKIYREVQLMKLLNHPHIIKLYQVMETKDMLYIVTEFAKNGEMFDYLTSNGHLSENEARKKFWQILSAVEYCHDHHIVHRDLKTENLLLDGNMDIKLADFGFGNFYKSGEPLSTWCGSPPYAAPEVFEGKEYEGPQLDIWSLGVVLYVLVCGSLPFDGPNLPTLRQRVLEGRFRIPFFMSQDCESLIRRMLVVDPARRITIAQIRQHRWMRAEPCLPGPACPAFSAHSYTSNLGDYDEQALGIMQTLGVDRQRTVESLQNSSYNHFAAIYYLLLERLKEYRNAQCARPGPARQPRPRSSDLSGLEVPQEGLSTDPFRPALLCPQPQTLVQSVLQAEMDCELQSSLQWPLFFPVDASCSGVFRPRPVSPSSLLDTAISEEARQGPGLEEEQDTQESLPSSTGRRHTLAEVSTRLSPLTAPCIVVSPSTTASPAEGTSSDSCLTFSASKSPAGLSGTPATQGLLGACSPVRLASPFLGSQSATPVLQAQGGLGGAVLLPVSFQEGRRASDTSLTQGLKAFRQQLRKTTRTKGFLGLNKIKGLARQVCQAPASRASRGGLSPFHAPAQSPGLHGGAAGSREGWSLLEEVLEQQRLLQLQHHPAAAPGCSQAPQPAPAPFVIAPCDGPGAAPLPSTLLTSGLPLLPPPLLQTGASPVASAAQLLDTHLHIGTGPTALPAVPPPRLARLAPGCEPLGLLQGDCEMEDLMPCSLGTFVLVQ

[11] = target: Serine/threonine-protein kinase SIK1 (Homo sapiens) (UniProt P57059); details: at 10 µM
[12] = target: SRSF protein kinase 1 (Homo sapiens) (UniProt Q96SB4); details: at 1 µM
Chain of SRSF protein kinase 1 (Homo sapiens) (Q96SB4 whole entry): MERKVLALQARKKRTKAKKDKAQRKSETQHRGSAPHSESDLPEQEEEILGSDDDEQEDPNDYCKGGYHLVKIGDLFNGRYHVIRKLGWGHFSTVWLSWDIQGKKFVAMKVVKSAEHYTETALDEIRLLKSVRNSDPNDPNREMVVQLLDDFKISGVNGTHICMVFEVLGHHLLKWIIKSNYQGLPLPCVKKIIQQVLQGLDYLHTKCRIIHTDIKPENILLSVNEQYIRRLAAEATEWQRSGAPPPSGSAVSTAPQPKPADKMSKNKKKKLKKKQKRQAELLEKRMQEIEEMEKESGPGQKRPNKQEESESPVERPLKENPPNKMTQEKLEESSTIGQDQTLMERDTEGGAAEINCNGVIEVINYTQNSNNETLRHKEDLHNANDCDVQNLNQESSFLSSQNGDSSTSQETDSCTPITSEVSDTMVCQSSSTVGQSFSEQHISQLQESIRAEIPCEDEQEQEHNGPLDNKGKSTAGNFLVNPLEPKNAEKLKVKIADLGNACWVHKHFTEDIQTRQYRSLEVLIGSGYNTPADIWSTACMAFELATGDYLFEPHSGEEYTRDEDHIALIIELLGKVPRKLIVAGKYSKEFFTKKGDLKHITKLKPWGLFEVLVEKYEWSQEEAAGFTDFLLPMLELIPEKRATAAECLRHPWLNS

[13] = target: SRSF protein kinase 1 (Homo sapiens) (UniProt Q96SB4); details: at 10 µM
[14] = target: SRSF protein kinase 2 (Homo sapiens) (UniProt P78362); details: at 1 µM
Chain of SRSF protein kinase 2 (Homo sapiens) (P78362 whole entry, looked up): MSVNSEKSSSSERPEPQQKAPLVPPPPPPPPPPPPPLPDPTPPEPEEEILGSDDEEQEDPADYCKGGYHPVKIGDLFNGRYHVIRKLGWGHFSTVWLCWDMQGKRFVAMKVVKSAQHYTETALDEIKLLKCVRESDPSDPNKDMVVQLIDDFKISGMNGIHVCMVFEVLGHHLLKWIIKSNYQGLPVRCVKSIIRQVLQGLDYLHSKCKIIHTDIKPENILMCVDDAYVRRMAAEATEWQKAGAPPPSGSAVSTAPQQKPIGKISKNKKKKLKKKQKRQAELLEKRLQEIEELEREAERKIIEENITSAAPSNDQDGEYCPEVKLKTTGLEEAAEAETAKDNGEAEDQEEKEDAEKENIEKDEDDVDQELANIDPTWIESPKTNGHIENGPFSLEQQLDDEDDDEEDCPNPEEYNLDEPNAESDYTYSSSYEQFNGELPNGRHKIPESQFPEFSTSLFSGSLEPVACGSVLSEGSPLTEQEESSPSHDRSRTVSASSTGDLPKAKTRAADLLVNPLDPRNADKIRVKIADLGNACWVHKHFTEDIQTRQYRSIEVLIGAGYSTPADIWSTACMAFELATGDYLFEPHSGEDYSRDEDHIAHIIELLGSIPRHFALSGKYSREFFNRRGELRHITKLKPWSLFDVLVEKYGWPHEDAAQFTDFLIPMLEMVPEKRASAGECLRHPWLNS

[15] = target: SRSF protein kinase 2 (Homo sapiens) (UniProt P78362); details: at 10 µM
[16] = target: Serine/threonine-protein kinase 33 (Homo sapiens) (UniProt Q9BYT3); details: at 1 µM
Chain of Serine/threonine-protein kinase 33 (Homo sapiens) (Q9BYT3 whole entry, looked up): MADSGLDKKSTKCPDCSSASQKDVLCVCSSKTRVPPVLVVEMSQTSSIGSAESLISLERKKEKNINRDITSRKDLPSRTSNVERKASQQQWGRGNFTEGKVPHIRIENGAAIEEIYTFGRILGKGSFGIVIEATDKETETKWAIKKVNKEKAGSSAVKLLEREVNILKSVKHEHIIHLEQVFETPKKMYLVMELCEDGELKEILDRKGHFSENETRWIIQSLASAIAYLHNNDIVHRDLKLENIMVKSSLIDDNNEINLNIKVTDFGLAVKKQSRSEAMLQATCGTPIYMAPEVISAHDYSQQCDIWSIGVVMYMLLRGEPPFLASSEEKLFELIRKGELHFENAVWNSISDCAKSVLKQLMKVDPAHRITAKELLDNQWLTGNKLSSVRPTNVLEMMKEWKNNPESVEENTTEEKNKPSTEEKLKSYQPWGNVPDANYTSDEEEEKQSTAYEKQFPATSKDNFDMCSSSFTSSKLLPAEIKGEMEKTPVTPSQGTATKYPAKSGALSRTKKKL

[17] = target: Serine/threonine-protein kinase 33 (Homo sapiens) (UniProt Q9BYT3); details: at 10 µM
[18] = target: Serine/threonine-protein kinase PLK2 (Homo sapiens) (UniProt Q9NYY3); details: at 1 µM
Chain of Serine/threonine-protein kinase PLK2 (Homo sapiens) (Q9NYY3 whole entry, looked up): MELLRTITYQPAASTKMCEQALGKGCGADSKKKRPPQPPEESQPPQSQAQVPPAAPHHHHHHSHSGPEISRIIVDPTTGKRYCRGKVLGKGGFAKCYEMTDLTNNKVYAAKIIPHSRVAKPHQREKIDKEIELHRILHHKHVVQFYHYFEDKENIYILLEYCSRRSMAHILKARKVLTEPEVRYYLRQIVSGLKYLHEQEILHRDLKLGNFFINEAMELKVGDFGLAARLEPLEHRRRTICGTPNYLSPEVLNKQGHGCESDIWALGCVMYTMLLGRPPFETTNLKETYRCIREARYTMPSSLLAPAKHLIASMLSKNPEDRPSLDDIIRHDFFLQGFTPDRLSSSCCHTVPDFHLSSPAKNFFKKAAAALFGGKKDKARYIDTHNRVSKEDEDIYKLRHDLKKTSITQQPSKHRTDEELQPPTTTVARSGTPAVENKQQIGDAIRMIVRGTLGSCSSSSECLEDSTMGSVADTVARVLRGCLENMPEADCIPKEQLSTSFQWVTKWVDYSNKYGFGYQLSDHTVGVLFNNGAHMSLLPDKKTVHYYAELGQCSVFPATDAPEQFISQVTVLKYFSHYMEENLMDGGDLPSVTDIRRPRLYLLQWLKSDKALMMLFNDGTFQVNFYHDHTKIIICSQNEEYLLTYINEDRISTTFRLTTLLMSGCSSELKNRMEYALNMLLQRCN

[19] = target: Serine/threonine-protein kinase PLK2 (Homo sapiens) (UniProt Q9NYY3); details: at 10 µM
[20] = target: Tyrosine-protein kinase SYK (Homo sapiens) (UniProt P43405); details: at 1 µM

Chain of Mitogen-activated protein kinase 11 (Homo sapiens) (Q15759 whole entry): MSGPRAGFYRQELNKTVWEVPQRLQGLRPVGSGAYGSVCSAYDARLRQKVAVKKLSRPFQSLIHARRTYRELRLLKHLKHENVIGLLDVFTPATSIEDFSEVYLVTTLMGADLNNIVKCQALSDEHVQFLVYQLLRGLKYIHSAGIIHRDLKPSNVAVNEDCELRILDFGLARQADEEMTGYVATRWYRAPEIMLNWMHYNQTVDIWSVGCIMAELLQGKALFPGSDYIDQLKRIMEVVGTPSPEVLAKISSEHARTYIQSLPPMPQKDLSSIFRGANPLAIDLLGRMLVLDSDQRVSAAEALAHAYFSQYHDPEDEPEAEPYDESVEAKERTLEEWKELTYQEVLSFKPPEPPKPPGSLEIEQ

SMILES | residual activity [1] [%] | residual activity [2] [%] | residual activity [3] [%] | residual activity [4] [%] | residual activity [5] [%] | residual activity [6] [%] | residual activity [7] [%] | residual activity [8] [%] | residual activity [9] [%] | residual activity [10] [%] | residual activity [11] [%] | residual activity [12] [%] | residual activity [13] [%] | residual activity [14] [%] | residual activity [15] [%] | residual activity [16] [%] | residual activity [17] [%] | residual activity [18] [%] | residual activity [19] [%] | residual activity [20] [%]
Nc1n[nH]c2nnc(-c3c(-c4ccccc4)nn4ccccc34)cc12 | 94 | 66 | 99 | 88 | 95 | 123 | 87 | 64 | 80 | 85 | 63 | 92 | 69 | 100 | 83 | 96 | 86 | 99 | 96 | 92
O=c1c2ccccc2[nH]c(=S)n1CCN1CCC(=C(c2ccc(F)cc2)c2ccc(F)cc2)CC1 | 103 | 102 | 102 | 89 | 92 | 43 | 90 | 88 | 72 | 95 | 80 | 81 | 81 | 108 | 97 | 103 | 99 | 113 | 101 | 125
Nc1ccc2ncnc(NCCc3ccc(Oc4ccccc4)cc3)c2c1 | 107 | 101 | 112 | 96 | 88 | 125 | 110 | 74 | 86 | 112 | 75 | 117 | 114 | 114 | 70 | 104 | 91 | 106 | 104 | 93
O=Nc1c(-c2c(O)[nH]c3ccccc23)[nH]c2ccccc12 | 101 | 90 | 90 | 82 | 59 | 28 | 61 | 24 | 56 | 43 | 8 | 90 | 66 | 96 | 67 | 43 | 8 | 97 | 82 | 49
Cn1nc2c3c(cccc31)C(=O)c1ccccc1-2 | 101 | 92 | 94 | 88 | 77 | 72 | 100 | 69 | 74 | 132 | 64 | 101 | 89 | 100 | 71 | 87 | 74 | 100 | 89 | 96
CC(=O)O/N=C1\C(=C2\C(=O)Nc3cc(Br)ccc32)Nc2ccccc21 | 94 | 100 | 99 | 89 | 69 | 56 | 83 | 48 | 65 | 57 | 3 | 106 | 100 | 102 | 78 | 98 | 79 | 104 | 98 | 80
O=C(Nc1cccc(Nc2cc(Nc3cccc(C(F)(F)F)c3)ncn2)c1)C1CC1 | 92 | 48 | 107 | 97 | 112 | 85 | 83 | 69 | 128 | 107 | 104 | 96 | 88 | 90 | 84 | 99 | 97 | 100 | 90 | 112
O=C1NC(=O)c2c1c1c3ccccc3[nH]c1c1[nH]c3cc(Br)ccc3c21 | 105 | 107 | 101 | 94 | 44 | 50 | 64 | 69 | 78 | 111 | 83 | 82 | 96 | 83 | 77 | 94 | 88 | 93 | 94 | 104
CC#CC(=O)Nc1cc2c(Nc3ccc(F)c(Cl)c3)ncnc2cn1 | 90 | 86 | 107 | 96 | 95 | 106 | 100 | 77 | 88 | 81 | 77 | 91 | 100 | 88 | 88 | 94 | 98 | 97 | 93 | 117
O=C1NC(=O)c2cc(Nc3ccc(F)cc3)c(Nc3ccc(F)cc3)cc21 | 95 | 72 | 98 | 89 | 108 | 76 | 97 | 67 | 96 | 98 | 0 | 102 | 93 | 96 | 95 | 95 | 101 | 97 | 96 | 118
CNc1cc2c(Nc3cccc(Br)c3)ncnc2cn1 | 98 | 93 | 110 | 95 | 81 | 75 | 111 | 79 | 96 | 43 | 57 | 93 | 97 | 98 | 92 | 96 | 93 | 106 | 89 | 117
O=C1NC(=O)/C(=C/c2ccc3c(c2)OC(F)(F)O3)S1 | 98 | 117 | 106 | 106 | 116 | 82 | 102 | 85 | 108 | 94 | 119 | 118 | 98 | 102 | 84 | 106 | 109 | 112 | 95 | 121
COc1ccc(CNc2nc(N(CCO)CCO)nc3c2ncn3C(C)C)cc1 | 100 | 92 | 100 | 105 | 73 | 116 | 107 | 80 | 85 | 93 | 78 | 95 | 67 | 86 | 65 | 96 | 83 | 91 | 94 | 94
